We go through 40 compounds from PubChem BioAssay (NCI).

The panel holds about 83,000 compounds, 20% with a hit somewhere; the sample as a whole holds those more often.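 Each cell line was grown in a 96-well plate and treated with one concentration of compound for 48 hours. Values below 10 were considered active.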 The source made the active and inactive calls.

For the assay, the system named is HL-60(TB) leukemia. The experiment in a line: NCI-60 one-dose screen, 48 h (100 = growth as untreated, 0 = no growth, -100 = all killed). To be noted: 10 µM unless noted.
`O=C1OCC2=C1C(c1cccc(Br)c1)c1cc3c(cc1N2CCO)OCCO3` (stereo not given): the growth was -23.7% (active).
With `Cc1[nH]c(-c2cc(N)ccc2Cl)c2c1C(=O)CCCC2`, the growth is -14.4% (active).
With `COc1cc(-c2ccc(-c3ccc(C(=N)N)cc3)s2)cc(OC)c1OC`, the growth was 3.15% (active).
Take `Nc1c(C(=O)Nc2ccnc3ccccc23)sc2nc3c(cc12)CN(Cc1ccccc1)CC3`: the growth is 32.7% (inactive).
Turning to `Cc1onc(-c2c(F)cccc2Cl)c1-c1ncc(-c2ccc(Br)cc2)o1`, the growth was 37.5% (inactive).
As to `CCOC(=O)C#Cc1c(C(=O)OCC)nnn1[C@@H]1O[C@H](COC(C)=O)[C@@H](OC(C)=O)[C@H]1OC(C)=O`, the growth is 74% (inactive).
With `Fc1ccc2nc3c(cc2c1)CSc1nnc(-c2ccc[nH]c2=S)n1N3`, the growth is 106% (inactive).
Turning to `COc1cc(C2CC(=O)Nc3c2ccc2ccccc32)cc(Br)c1OC` (stereo not given), the growth was -15.2% (active).
`COc1cc2nc(-c3ccc(C(F)(F)F)cc3)cc(OCCN3CCCCC3)c2cc1OC`: the growth was 58.6% (inactive).
Turning to `O=C1/C(=C/c2ccc(-c3cccc(C(F)(F)F)c3)o2)SC(=S)N1CCc1ccc(O)cc1`, the growth is 35.7% (inactive).
With `CCOC(=O)c1c(C)nc2c(c1N)/C(=C/c1ccc(OC)cc1)C(=O)N2Cc1ccccc1` the figure was 45.8% (inactive); with `COc1cccc(C=Nc2cc(C(C)C)c(O)cc2C)c1O`, 85.9% (inactive); with `CCN(CC)Cc1cc(C=C2C(=O)NC(=S)NC2=O)cc(OC)c1O`, 106% (inactive).
For `O=C(/C=C/c1c[nH]c2ccccc12)c1ccc(O)c(CN2CCN(c3ccc(F)cc3)CC2)c1`, the growth was 97% (inactive).
Regarding `CCCCCCCCCCN1CC2CCCCC2C1` (stereo not given), the growth is 68.5% (inactive).
In the case of `Cc1cc(C(=O)/C=C/c2ccc[nH]2)ccc1-n1ccc(C(F)(F)F)n1`, the growth is -21% (active).
For `CC1=CSC2=NCCN12`, the growth was 97.1% (inactive).
Consider `C#CC[C@H](N)C(=O)O`, for which the growth was 99.9% [20 µM] (inactive).
As for `C=C(C=O)C1CCC2(C(=O)O)CCC3(C)C(CCC4C5(C)CCC(O)C(C)(C)C5CCC43C)C12` (stereo not given), the growth is 6.38% (active).
Consider `COc1cc2cc3c(nc2cc1OC)CCN3Cc1ccc(NC(=O)Nc2ccc(F)cc2F)cc1`, for which the growth was 80.5% (inactive).
Then `C=C(C)[C@@H]1CC[C@]2(CN)CC[C@]3(C)[C@H](CC[C@@H]4[C@@]5(C)CCCNC(C)(C)[C@@H]5CC[C@]43C)[C@@H]12`, with -52.8% (active).
As to `Cc1ccc2c(c1)C(=O)/C(=C/c1ncc([N+](=O)[O-])n1C)O2`, the growth is -13% (active).
`COc1cccc(-c2nc3sccn3c2-c2ccnc(NCCNC(=O)c3ccccc3)n2)c1`: the growth is 94.2% (inactive).
Take `Cc1ccc(C)c2c1C(O)(C#Cc1ccccc1)c1ccccc1C2(O)C#Cc1ccccc1` (stereo not given): the growth was 35.6% (inactive).
Then `CCOC(=O)C1=C(c2ccccc2)N=C2SC=C(c3cccc([N+](=O)[O-])c3)N2C1c1ccc(O)cc1` (stereo not given), with 107% (inactive); and `Cc1c2cc[nH]c(=O)c2c(C)c2c1[nH]c1ccc(OC(=O)c3ccccc3)cc12`, with 51.3% (inactive).
Take `Cc1nc(-c2ccccc2)cc2c(O)c(C(=O)NN)[nH]c(=O)c12`: the growth is 126% (inactive).
As to `Cc1ccc(S(=O)(=O)NC(=O)NCCSSCCNC(=O)NS(=O)(=O)c2ccc(C)cc2)cc1`, the growth was 102% (inactive).
On to `CC(C)(C)c1ccc2oc(=O)n(SC(Cl)(Cl)Cl)c2c1`, for which the growth was 70.2% (inactive).
Consider `CSc1nc(C)c([N+](=O)[O-])c(N)n1`, for which the growth was 90.2% (inactive).
With `COc1cccc(C(=O)Cn2cc(/C=C(\C#N)S(=O)(=O)c3ccccc3)c3ccccc32)c1`, the growth was 102% (inactive).
Regarding `COc1ccc(C(O)c2cc3c(N)c(C(=O)Nc4ccc(Br)cc4)sc3nc2C)cc1` (stereo not given), the growth is -41.5% (active).
With `CC(=O)O[C@H]1C[C@@H]2C(C)(C)C(=O)CC[C@@]2(C)c2ccc(C(C)C)cc21`, the growth was 99.2% (inactive).
Take `CC(Br)C(OC(=O)c1ccccc1Cl)c1cc2c(cc1Br)OCO2` (stereo not given): the growth is 103% (inactive).
Regarding `Nc1c2c(nc3ccc(Cl)cc13)CC(c1ccc(O)cc1)CC2=O` (stereo not given), the growth was 18.9% (inactive).
For the compound `COc1ccc(-c2nsc3c2NC(=O)CC3c2cccc(F)c2)cc1` (stereo not given), the growth was 39.2% (inactive).
With `[N-]=[N+]=NCc1cccc(/C(O)=C/C(=O)C(=O)O)c1` the figure was 17.3% (inactive); with `Cc1cc(N2CCOCC2)nc(N[C@@H]2CCC[C@H](Nc3ccnc4cc(Cl)ccc34)C2)n1`, -69.5% (active); with `CC(=O)c1ccc(Nc2nc(Cl)nc(Oc3c(Cl)cccc3Cl)n2)cc1`, 97.8% (inactive).
Then `O=C(Nc1ccccc1CNc1nc(Nc2ccc(OCCN3CCCC3)cc2)ncc1Cl)NC1CCCCC1`, with 99.9% (inactive).
